Some test systems named below: SR leukemia; RPMI-8226 leukemia; OVCAR-5 ovarian; OVCAR-4 ovarian; SK-OV-3 ovarian; IGROV1 ovarian; OVCAR-3 ovarian; HS 578T breast; NCI/ADR-RES ovarian; OVCAR-8 ovarian.
Holding throughout (test): NCI-60 one-dose screen, 48 h (100 = growth as untreated, 0 = no growth, -100 = all killed)
Holding throughout (details): 10 µM unless noted

Molecules are shown by their SMILES. This is part of a sample that, as a whole, favours compounds with a hit. Of some 83,000 tested, about 20% had one in any assay.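 How to read the values: 0–100, growth inhibition (40 = 60% inhibited); 0, no net growth; -100 to 0, cell death (-40 = 40% of starting cells died; -100 = all dead).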 Unmarked numbers belong to inactive results. Active and inactive are the calls of the source. Rule for the calls: active = growth percent below 10; inactive = the rest.

For `CC1CN(CCO)CC(C)O1` (centres undefined), the growth in the assay with SR leukemia was 103%; in the assay with RPMI-8226 leukemia, 111%; with OVCAR-5 ovarian, 93.1%; in the assay with OVCAR-4 ovarian, 99.7%; in the assay on SK-OV-3 ovarian, 96.9%; in the assay with IGROV1 ovarian, 103%. The growth was 106% in the assay on OVCAR-3 ovarian, 74.4% with HS 578T breast and 106% in the assay on NCI/ADR-RES ovarian.

With `CC(=O)NC(CCc1ccc(Cl)c(Cl)c1)c1cccc(O)c(=O)c1` (centres undefined), the growth is 6.21% (active) in the assay on SR leukemia; 13.9% in the assay with RPMI-8226 leukemia; 47% in the assay on OVCAR-5 ovarian; 24.5% in the assay with OVCAR-4 ovarian; 12.7% in the assay with SK-OV-3 ovarian; 20.1% with OVCAR-3 ovarian. Further, the growth in the assay with HS 578T breast was 54.1%.

As for `CCN(CC)c1ccc2nc3ccc(N=Nc4ccc(N(C)C)cc4)cc3[n+](-c3ccccc3)c2c1`, the growth with SR leukemia was -18.3% (active); in the assay on RPMI-8226 leukemia it was -23.6% (active); in the assay with OVCAR-5 ovarian it was -58.2% (active); with SK-OV-3 ovarian, -8.27% (active); in the assay with IGROV1 ovarian, 14.5%; with OVCAR-3 ovarian, -30.6% (active). Also, the growth in the assay on NCI/ADR-RES ovarian is 0.224% (active).

In the case of `CCOP(=O)(OCC)/C(=C\N1C(=O)CC(=O)NC1=S)C(=O)OC`, the growth was 96.7% with SR leukemia; 101% in the assay with RPMI-8226 leukemia; 98.7% in the assay on OVCAR-5 ovarian; 94.3% with OVCAR-4 ovarian; 104% in the assay on SK-OV-3 ovarian; 103% in the assay on IGROV1 ovarian. The growth was 114% with OVCAR-3 ovarian, 98.4% with HS 578T breast and 104% with NCI/ADR-RES ovarian.

As for `C=CC(C)(C)n1cc(C2=C(O)C(=O)C(c3cn(C(C)(C)C=C)c4ccccc34)=C(O)C2=O)c2ccccc21`, the growth with SR leukemia is 71.6%; with RPMI-8226 leukemia it was 104%; in the assay on OVCAR-5 ovarian, 122%; in the assay with OVCAR-4 ovarian, 92.4%; with SK-OV-3 ovarian it was 94.3%; in the assay with IGROV1 ovarian, 99.5%. For the same compound, the results for the growth in the assay with OVCAR-3 ovarian and with NCI/ADR-RES ovarian were 107% and 97.5%, respectively.

Regarding `OC1Cc2ccccc2C1`, the growth in the assay on SR leukemia was 94.6%; in the assay with OVCAR-8 ovarian it was 103%; in the assay with OVCAR-5 ovarian, 95.4%; in the assay with OVCAR-4 ovarian, 110%; with SK-OV-3 ovarian, 111%; in the assay on OVCAR-3 ovarian it was 104%. Also, the results for the growth in the assay on HS 578T breast and in the assay with NCI/ADR-RES ovarian were 96% and 93.9%, respectively.

Regarding `CC(=O)OCC1OC(n2cnc3c(=S)nc(N)[nH]c32)C(OC(C)=O)C1OC(C)=O` (centres undefined), the growth was 12.9% with SR leukemia; 76.6% with OVCAR-8 ovarian; 70% in the assay with OVCAR-5 ovarian; 82.5% in the assay on OVCAR-4 ovarian; 50.1% with SK-OV-3 ovarian; 96.6% in the assay on IGROV1 ovarian. The results for the growth with OVCAR-3 ovarian, with HS 578T breast and with NCI/ADR-RES ovarian were 83.4%, 77.3% and 78.4%, respectively.

`CN(C)c1ncnc2c1cnn2C`: the growth in the assay with SR leukemia was 109%; in the assay on RPMI-8226 leukemia, 89%; in the assay on OVCAR-5 ovarian it was 97.5%; in the assay on OVCAR-4 ovarian it was 102%; in the assay on OVCAR-3 ovarian it was 104%; with HS 578T breast it was 99.1%. Besides, the growth with NCI/ADR-RES ovarian is 99.9%.

Take `Nc1ccccc1SC1CC(=O)N(c2ccc(Cl)c(Cl)c2)C1=O` (centres undefined): the growth with SR leukemia was 91.1%; in the assay on OVCAR-8 ovarian it was 79.4%; in the assay with OVCAR-5 ovarian, 104%; in the assay on OVCAR-4 ovarian, 92.1%; with SK-OV-3 ovarian it was 90.5%; in the assay on IGROV1 ovarian it was 105%. Further, the growth is 113% with OVCAR-3 ovarian, 117% in the assay with HS 578T breast and 95.7% with NCI/ADR-RES ovarian.

`CC1(C)C2CCC1(C)C1(C2)OCCS1` (centres undefined): the growth in the assay with RPMI-8226 leukemia was 113%; in the assay on OVCAR-8 ovarian, 101%; with OVCAR-5 ovarian, 93.3%; in the assay with OVCAR-4 ovarian it was 101%; in the assay on SK-OV-3 ovarian, 106%; in the assay with IGROV1 ovarian, 104%. For the same compound, the growth was 109% with OVCAR-3 ovarian, 102% in the assay on HS 578T breast and 92.4% in the assay with NCI/ADR-RES ovarian.

Take `C=CCC(OC(C)=O)c1ccc(OC)c(OC)c1` (centres undefined): the growth was 35.3% in the assay with SR leukemia; 97.1% in the assay with RPMI-8226 leukemia; 113% in the assay on OVCAR-5 ovarian; 118% in the assay on OVCAR-4 ovarian; 126% with SK-OV-3 ovarian; 96.6% in the assay with IGROV1 ovarian. Also, the growth is 111% in the assay with OVCAR-3 ovarian and 116% with NCI/ADR-RES ovarian.

As to `C=C(C)COc1ccc(C(C)(C)C)cc1`, the growth is 96.3% in the assay with SR leukemia; 104% in the assay with RPMI-8226 leukemia; 106% in the assay on OVCAR-5 ovarian; 103% with OVCAR-4 ovarian; 95.9% with SK-OV-3 ovarian; 112% with IGROV1 ovarian. The growth with OVCAR-3 ovarian is 102%; in the assay with HS 578T breast, 90.1%; in the assay on NCI/ADR-RES ovarian, 107%.

On to `OCCOc1ccc(-c2cc(-c3ccccn3)nc(-c3ccccn3)c2)cc1`, for which the growth with SR leukemia is 5.14% (active); with RPMI-8226 leukemia, 2.3% (active); with OVCAR-5 ovarian, -36.4% (active); with OVCAR-4 ovarian, 5.18% (active); in the assay with SK-OV-3 ovarian, 18.5%; with IGROV1 ovarian, -17.6% (active). In addition, the growth was -32.7% (active) in the assay on OVCAR-3 ovarian and -57% (active) in the assay on NCI/ADR-RES ovarian.

On to `C/C(=N\N=C(/C)c1cccc([N+](=O)[O-])c1)c1cccc([N+](=O)[O-])c1`, for which the growth is 86.4% in the assay with SR leukemia; 87.7% in the assay on RPMI-8226 leukemia; 97.9% with OVCAR-5 ovarian; 42.1% in the assay on OVCAR-4 ovarian; 104% with IGROV1 ovarian; 58.1% in the assay on OVCAR-3 ovarian. Besides, the results for the growth in the assay with HS 578T breast and with NCI/ADR-RES ovarian were 78.8% and 93.9%, respectively.

As for `O=C(O)Cc1ccccn1`, the growth in the assay with RPMI-8226 leukemia was 102%; in the assay on OVCAR-8 ovarian, 102%; in the assay on OVCAR-5 ovarian, 101%; in the assay with OVCAR-4 ovarian, 117%; with SK-OV-3 ovarian, 104%; with IGROV1 ovarian, 105%. Besides, the growth with OVCAR-3 ovarian is 114%; with HS 578T breast it was 109%; in the assay on NCI/ADR-RES ovarian, 111%.

Source of the values: PubChem BioAssay (NCI).
